According to publication PMC4336329 (PLoS ONE, 2015):
Out of some 310,000 compounds screened, about 14,000 (4.5%) showed an effect of 50% or more. The effect is printed as a negative number. This is one part of a sample in which strong results are shown more often than they occur.
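Also: peak tail current of the secondary pulse compared with the same well before compound.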

These compounds were tested against human ether-à-go-go-related gene (hERG) potassium channel (human, UniProt Q12809) (assay: primary screen, population patch clamp on CHO cells stably expressing hERG; higher = less effect of the substance).
Sequence of human ether-à-go-go-related gene (hERG) potassium channel (Q12809 whole entry, looked up): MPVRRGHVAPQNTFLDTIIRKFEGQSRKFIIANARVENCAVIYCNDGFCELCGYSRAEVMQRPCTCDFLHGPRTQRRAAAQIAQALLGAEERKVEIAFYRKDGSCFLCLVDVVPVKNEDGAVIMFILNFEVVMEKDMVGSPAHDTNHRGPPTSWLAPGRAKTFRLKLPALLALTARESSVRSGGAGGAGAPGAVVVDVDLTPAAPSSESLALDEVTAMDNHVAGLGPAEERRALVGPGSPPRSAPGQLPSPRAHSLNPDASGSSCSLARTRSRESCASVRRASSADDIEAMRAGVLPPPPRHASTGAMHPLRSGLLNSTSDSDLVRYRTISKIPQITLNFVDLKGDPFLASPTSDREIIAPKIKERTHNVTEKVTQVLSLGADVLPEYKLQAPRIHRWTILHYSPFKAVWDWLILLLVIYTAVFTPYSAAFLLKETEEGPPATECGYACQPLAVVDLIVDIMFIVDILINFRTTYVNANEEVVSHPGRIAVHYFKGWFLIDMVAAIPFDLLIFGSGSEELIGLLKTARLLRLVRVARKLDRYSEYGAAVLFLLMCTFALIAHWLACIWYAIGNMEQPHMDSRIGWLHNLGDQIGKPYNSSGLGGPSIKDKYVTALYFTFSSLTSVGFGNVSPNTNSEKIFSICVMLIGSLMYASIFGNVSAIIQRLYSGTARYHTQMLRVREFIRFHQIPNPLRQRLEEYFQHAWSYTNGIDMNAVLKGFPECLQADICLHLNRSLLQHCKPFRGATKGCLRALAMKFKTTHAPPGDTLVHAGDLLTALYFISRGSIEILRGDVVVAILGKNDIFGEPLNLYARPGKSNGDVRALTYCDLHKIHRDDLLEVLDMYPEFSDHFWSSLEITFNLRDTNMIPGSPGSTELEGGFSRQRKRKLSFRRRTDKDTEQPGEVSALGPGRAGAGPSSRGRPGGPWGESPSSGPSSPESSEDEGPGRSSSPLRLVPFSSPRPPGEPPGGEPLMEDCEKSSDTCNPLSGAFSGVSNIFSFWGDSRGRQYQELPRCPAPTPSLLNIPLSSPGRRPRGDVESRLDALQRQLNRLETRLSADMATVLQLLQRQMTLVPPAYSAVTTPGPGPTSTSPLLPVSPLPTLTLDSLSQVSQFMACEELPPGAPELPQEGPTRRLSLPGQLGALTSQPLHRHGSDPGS
`Cc1ccc(CNC(=O)C23CN(Cc4ccccc4)CC2C(c2ccc([N+](=O)[O-])cc2)=NO3)cc1` (stereo not shown) was tested, and the “hERG current change (%, negative = inhibition) at 10uM” value was -43.7%. In the case of `CC(C)[C@H]1CN(C)CCN1Cc1cn(C)nc1-c1cccc(Cl)c1`, the “hERG current change (%, negative = inhibition) at 10uM” value is reported as -27%. `Oc1ccc(Br)cc1CNc1cnc2ccccc2c1` was tested, and the “hERG current change (%, negative = inhibition) at 10uM” value was 16.4%. In the case of `COC(=O)c1ccc(CSc2nnc3c(n2)[nH]c2ccccc23)cc1`, the “hERG current change (%, negative = inhibition) at 10uM” value is reported as -23.1%. In the case of `COc1cc(OC)c2c(C)cc(=O)oc2c1C(CCN1CCN(c2ccccc2)CC1)c1ccc2c(c1)OCO2` (stereo not shown), the “hERG current change (%, negative = inhibition) at 10uM” value is reported as -11.1%. In the case of `Nc1sc(-c2ccccc2)cc1C(=O)N/N=C/c1ccc(Cl)cc1`, the “hERG current change (%, negative = inhibition) at 10uM” value is reported as 18.1%. In the case of `COc1ccc(CNc2ncc(-c3ccc(F)cc3)n2C)c2ccccc12.O=C(O)C(=O)O`, the “hERG current change (%, negative = inhibition) at 10uM” value is reported as -35.1%. For `CCN1CCC2(CCN(C(=O)c3cc(COc4cc(C)ccc4C)on3)C2)C1` (stereo not shown), the “hERG current change (%, negative = inhibition) at 10uM” value was -54.8%. `CCOC(=O)c1nc(C)n(-c2cc(OC)c(Cl)cc2Cl)n1` was tested, and the “hERG current change (%, negative = inhibition) at 10uM” value was 5.95%. `O=S1(=O)[C@H]2C[C@@H]3C=C[C@@]2(CN1Cc1ccc(F)cc1)O3` was tested, and the “hERG current change (%, negative = inhibition) at 10uM” value was -25.2%. In the case of `Cc1ccc(CNC(=O)c2cccc3c2C(=O)c2ccc(N4CCCCC4)cc2S3(=O)=O)cc1`, the “hERG current change (%, negative = inhibition) at 10uM” value is reported as -6.76%. `Cc1ccc(C(=O)c2cc3c(cc2[N+](=O)[O-])OCCO3)cc1` was tested, and the “hERG current change (%, negative = inhibition) at 10uM” value was -9.5%. For `CCCCn1nc(C(=O)Nc2cc(C(F)(F)F)ccc2N2CCOCC2)ccc1=O`, the “hERG current change (%, negative = inhibition) at 10uM” value was -83.7%. With `Cc1cc(NC(=O)CCC(=O)N(Cc2ccc(F)cc2)C(C(=O)NC2CCCC2)c2ccco2)no1` (stereo not shown) the “hERG current change (%, negative = inhibition) at 10uM” value was 0.819%. With `CC(=O)Oc1ccc(-c2ccc(C(=O)OCC(=O)N(C)CC(=O)Nc3ccccc3Cl)cc2)cc1` the “hERG current change (%, negative = inhibition) at 10uM” value was -68.9%. In the case of `COc1ccc(-c2csc(N3CCC(c4ccccc4)CC3)n2)cc1`, the “hERG current change (%, negative = inhibition) at 10uM” value is reported as 23.2%. For `COc1ccc(-c2nnc3n2CCCCC3)cc1`, the “hERG current change (%, negative = inhibition) at 10uM” value was 19.9%. With `Cc1ccc(C)c(C(=O)CN2C(=O)c3ccccc3C2=O)c1` the “hERG current change (%, negative = inhibition) at 10uM” value was 9.96%. In the case of `COCCN(CC1CCCN(C2Cc3ccccc3C2)C1)C(=O)c1cccs1` (stereo not shown), the “hERG current change (%, negative = inhibition) at 10uM” value is reported as -68.5%. `COC(=O)c1c(S(C)(=O)=O)nc(-c2ccccc2)[nH]c1=O` was tested, and the “hERG current change (%, negative = inhibition) at 10uM” value was -2.13%. For `CCCCn1c(N)c(N(CC(C)C)C(=O)c2cc(C)oc2C)c(=O)[nH]c1=O`, the “hERG current change (%, negative = inhibition) at 10uM” value was 8.94%. `CC(CNC(=O)c1cc(COc2c(F)cccc2F)on1)Oc1cccnc1` (stereo not shown) was tested, and the “hERG current change (%, negative = inhibition) at 10uM” value was -18.6%. In the case of `CC(=O)c1ccc(N2CCN(CC(=O)NCc3ccccc3)CC2)cc1`, the “hERG current change (%, negative = inhibition) at 10uM” value is reported as -44.3%. `CCCCSCCCNC(=O)c1ccc(CS(=O)(=O)c2ccc(OC)cc2)o1` was tested, and the “hERG current change (%, negative = inhibition) at 10uM” value was -59.6%. In the case of `CC1CCCCN1C(=O)Cc1ccc(Cl)cc1` (stereo not shown), the “hERG current change (%, negative = inhibition) at 10uM” value is reported as -11.1%.
